# Data as given in PubChem BioAssay.
# For some assays here: Measured potencies and affinities stand elsewhere. Active and inactive are the calls of the source. Unless noted, no rule for the calls is given here.
# What was measured:
# [1] = antimalarial activity against Dd2 strain (AID 2302;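 active = growth inhibition above 50% at the single 2 µM test dose, taken to imply half-maximal potency below 2 µM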;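 also: 0% = DMSO untreated growth and 100% = chloroquine plus artemisinin killed control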); conditions: P. falciparum Dd2 in RBCs, LDH growth readout, 72 h; at 2 µM; stronger effect = higher value
# [2] = human hepatoma cell viability loss – ATP luminescence, cytotoxicity control for P. falciparum antimalarial project, primary screen (AID 2303;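 active = inhibition above 50%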;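 also: 0% = DMSO wells and 100% = digitonin-killed cells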); conditions: HepG2 viability, 24-48 h, at 10 µM, stronger effect = higher value
# [3] = target: L-lactate dehydrogenase (Plasmodium falciparum (isolate CDC / Honduras)) (UniProt Q27743); test: PfLDH activity inhibition – cell lysate, 3D7 strain, counter-screen for P. falciparum growth inhibition project (AID 2304);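 also: 0% = vehicle and 100% = reference inhibitor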; conditions: P. falciparum 3D7 crude extract, LDH APAD/NBT absorbance; at 2 µM; stronger effect = higher value
# L-lactate dehydrogenase (Plasmodium falciparum (isolate CDC / Honduras)), sequence (Q27743 whole entry, looked up): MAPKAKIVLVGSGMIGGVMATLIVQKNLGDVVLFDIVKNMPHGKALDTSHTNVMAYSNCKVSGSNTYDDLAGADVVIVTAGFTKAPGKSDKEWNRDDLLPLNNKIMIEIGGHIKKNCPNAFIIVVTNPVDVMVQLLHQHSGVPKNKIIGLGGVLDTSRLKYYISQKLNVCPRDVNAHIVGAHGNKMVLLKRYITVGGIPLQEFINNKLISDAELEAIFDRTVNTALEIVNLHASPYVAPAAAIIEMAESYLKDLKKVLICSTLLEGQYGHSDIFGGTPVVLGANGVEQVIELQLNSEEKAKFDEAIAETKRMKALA
# [4] = inhibition of 3D7 malaria parasite growth – strain 3D7 (AID 2306);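 also: 0% = DMSO wells and 100% = chloroquine plus artemisinin control wells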; conditions: P. falciparum 3D7 erythrocytic growth, LDH absorbance, 72 h; at 2 µM; stronger effect = higher value
# [5] = target: Calcium-dependent protein kinase 1 (Plasmodium falciparum (isolate 3D7)) (UniProt P62344); test: PfCDPK1 kinase inhibitors, biochemical, TCAMS library (AID 1159585; cut-off not given, nearly all actives have IC50 up to about 0.98 µM;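 also: inhibitors leave more ATP so luminescence rises with inhibition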); conditions: recombinant PfCDPK1, Kinase-Glo ATP depletion luminescence
# Calcium-dependent protein kinase 1 (Plasmodium falciparum (isolate 3D7)), sequence (P62344 whole entry, looked up): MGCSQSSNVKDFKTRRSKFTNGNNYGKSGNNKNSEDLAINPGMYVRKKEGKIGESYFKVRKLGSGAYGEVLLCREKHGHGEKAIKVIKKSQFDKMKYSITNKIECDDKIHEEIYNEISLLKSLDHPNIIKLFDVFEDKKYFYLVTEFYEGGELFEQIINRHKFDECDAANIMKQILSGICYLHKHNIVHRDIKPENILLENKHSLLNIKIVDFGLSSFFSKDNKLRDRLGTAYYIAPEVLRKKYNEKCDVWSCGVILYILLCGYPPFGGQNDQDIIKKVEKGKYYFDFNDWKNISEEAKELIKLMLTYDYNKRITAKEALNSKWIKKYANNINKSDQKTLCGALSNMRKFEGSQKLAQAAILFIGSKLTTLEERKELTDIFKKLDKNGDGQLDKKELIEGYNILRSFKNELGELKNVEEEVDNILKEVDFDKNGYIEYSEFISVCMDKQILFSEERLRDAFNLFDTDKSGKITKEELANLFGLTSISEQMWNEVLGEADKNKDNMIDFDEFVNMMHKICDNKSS
# [6] = target: Plasmodium falciparum protein kinase 6 (PK6, PF3D7_1337100) (UniProt Q8IDW1); test: PfPK6 kinase inhibitors, biochemical, TCAMS library (AID 1159586); conditions: recombinant PfPK6, Kinase-Glo ATP depletion luminescence
# Plasmodium falciparum protein kinase 6 (PK6, PF3D7_1337100), sequence (Q8IDW1 1-305): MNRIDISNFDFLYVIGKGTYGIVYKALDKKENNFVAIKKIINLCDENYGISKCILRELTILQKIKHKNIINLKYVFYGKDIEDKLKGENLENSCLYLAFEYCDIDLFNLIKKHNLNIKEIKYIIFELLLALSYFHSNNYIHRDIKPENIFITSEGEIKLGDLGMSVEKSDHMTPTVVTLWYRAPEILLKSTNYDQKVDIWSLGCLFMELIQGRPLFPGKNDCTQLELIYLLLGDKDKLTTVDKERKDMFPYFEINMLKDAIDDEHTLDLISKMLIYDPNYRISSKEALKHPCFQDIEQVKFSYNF
# [7] = target: Protein kinase 7 (PK7), Plasmodium falciparum 3D7 (PF3D7_0213400) (UniProt Q7YTF7); test: inhibition of Plasmodium PK7 catalytic activity – biochemical, TCAMS antimalarial set, Kinase-Glo luminescence (AID 1159587); conditions: recombinant PfPK7, Kinase-Glo ATP depletion luminescence
# Protein kinase 7 (PK7), Plasmodium falciparum 3D7 (PF3D7_0213400), sequence (Q7YTF7 1-343): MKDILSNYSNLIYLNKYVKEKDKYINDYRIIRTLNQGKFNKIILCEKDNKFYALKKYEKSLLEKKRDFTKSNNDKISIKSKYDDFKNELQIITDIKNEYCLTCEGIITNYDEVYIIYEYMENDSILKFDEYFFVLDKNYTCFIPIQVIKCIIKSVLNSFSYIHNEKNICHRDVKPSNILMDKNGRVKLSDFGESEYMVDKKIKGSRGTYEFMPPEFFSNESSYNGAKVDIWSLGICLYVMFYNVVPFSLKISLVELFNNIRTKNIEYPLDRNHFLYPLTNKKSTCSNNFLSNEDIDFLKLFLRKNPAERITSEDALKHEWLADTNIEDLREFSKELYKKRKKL
# [8] = target: Calcium-dependent protein kinase 4 (Plasmodium falciparum (isolate 3D7)) (UniProt Q8IBS5); test: PfCDPK4 kinase inhibitors, biochemical, TCAMS library (AID 1159588; cut-off not given, nearly all actives have IC50 up to about 0.91 µM); conditions: recombinant PfCDPK4, Kinase-Glo ATP depletion luminescence
# Calcium-dependent protein kinase 4 (Plasmodium falciparum (isolate 3D7)), sequence (Q8IBS5 whole entry, looked up): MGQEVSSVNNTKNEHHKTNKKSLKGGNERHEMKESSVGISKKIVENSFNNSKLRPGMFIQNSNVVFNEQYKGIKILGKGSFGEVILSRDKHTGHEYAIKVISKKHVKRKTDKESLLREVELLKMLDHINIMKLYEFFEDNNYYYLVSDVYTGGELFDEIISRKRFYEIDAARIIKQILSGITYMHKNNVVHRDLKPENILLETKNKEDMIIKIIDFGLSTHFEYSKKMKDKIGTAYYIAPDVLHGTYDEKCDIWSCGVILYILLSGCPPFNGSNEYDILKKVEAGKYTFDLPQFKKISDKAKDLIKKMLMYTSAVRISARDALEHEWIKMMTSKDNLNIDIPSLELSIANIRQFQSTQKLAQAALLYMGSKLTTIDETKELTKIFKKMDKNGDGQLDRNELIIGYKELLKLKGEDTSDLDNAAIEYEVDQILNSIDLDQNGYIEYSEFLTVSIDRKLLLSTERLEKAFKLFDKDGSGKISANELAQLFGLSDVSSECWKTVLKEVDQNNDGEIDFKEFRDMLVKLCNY
Compound,growth inhibition [1],inhibition [2],inhibition [3],growth inhibition [4],outcome [5],outcome [6],outcome [7],outcome [8]
Nc1cccc(CNCc2cccc(-c3ccc(-c4nc5ccccc5[nH]4)s3)c2)c1,90% (active),8% (inactive),-1% (inactive),101% (active),inactive,inactive,inactive,inactive
CCOC(=O)c1cc(=O)c2ccc(OCC#N)cc2o1,86% (active),2% (inactive),-6% (inactive),88% (active),inactive,inactive,inactive,inactive
CN(Cc1ccncc1)C(Cc1ccccc1)C1CCN(Cc2ccc(O)c(Cl)c2)CC1 (stereo unspecified),97% (active),22% (inactive),-4% (inactive),96% (active),inactive,inactive,inactive,inactive
O=C(Nc1ccc(OC(F)(F)F)cc1)Nc1ccc([N+](=O)[O-])cc1,100% (active),41% (inactive),3% (inactive),100% (active),inactive,inactive,inactive,inactive
Cc1cccc(C)c1N1CCN(C2CCC(NC(=O)c3cc4ccccc4[nH]3)CC2)CC1 (stereo unspecified),64% (active),31% (inactive),-7% (inactive),101% (active),inactive,inactive,inactive,inactive
Fc1ccccc1-c1cc(Nc2ccncc2)nc(-c2cccnc2)n1,89% (active),91% (active),3% (inactive),103% (active),inactive,inactive,inactive,inactive
Cc1nc(-c2nc(NCc3ccccn3)ncc2-c2ccsc2)sc1C,87% (active),-2% (inactive),4% (inactive),92% (active),inactive,inactive,inactive,inactive
COc1cc(C(F)(F)F)nc2c(CNCCCNc3cc(=O)c4ccccc4[nH]3)scc12,16% (inactive),-7% (inactive),-2% (inactive),92% (active),inactive,inactive,inactive,inactive
C[C@H]1[C@H](c2cccc(Cl)c2)OCC(C)(C)N1C(=O)CCN1CCCCC1,5% (inactive),2% (inactive),-1% (inactive),88% (active),inactive,inactive,inactive,inactive
Cc1ccc(NC(=O)NC2CCN(CCCCCNC(=O)/C=C/c3ccc(Cl)c(Cl)c3)CC2)cc1,19% (inactive),41% (inactive),-2% (inactive),102% (active),inactive,inactive,inactive,inactive
C=Cc1c(C2CCN(CCCCNC(=O)c3ccc(-c4ccc(C#N)cc4)cc3)CC2)ccc2c1CCCC2,75% (active),75% (active),1% (inactive),94% (active),inactive,inactive,inactive,inactive
COc1cc2nc(N3CCC(CNC(=O)c4ccc(-c5ccc(C(=O)N(C)C)cc5OCCN(C)C)cc4)CC3)nc(N)c2cc1OC,-1% (inactive),-1% (inactive),-6% (inactive),95% (active),inactive,inactive,inactive,inactive
COc1ccc(C(=O)CCc2ccc(O)cc2)cc1,90% (active),-2% (inactive),4% (inactive),96% (active),inactive,inactive,inactive,inactive
O=C(/C=C/c1ccc(Cl)c(Cl)c1)NCCCCCN1CCC(CCNC(=O)Cc2ccc(Cl)cc2)CC1,0% (inactive),45% (inactive),-8% (inactive),83% (active),inactive,inactive,inactive,inactive
Cc1cccc2[nH]c(-c3cccc(-c4ccc(CN5CCCC5CN)cc4)c3)nc12 (stereo unspecified),47% (inactive),19% (inactive),3% (inactive),101% (active),inactive,inactive,inactive,inactive
O=C(/C=C/c1ccc(Cl)c(Cl)c1)NCCCCCN1CCC(NC(=O)c2cccc(Cl)c2)CC1,23% (inactive),12% (inactive),-6% (inactive),98% (active),inactive,inactive,inactive,inactive
O=C(Nc1ccc(-c2nc3ccccc3[nH]2)cc1)c1cccc(S(=O)(=O)N2CCOCC2)c1,43% (inactive),6% (inactive),-5% (inactive),89% (active),inactive,inactive,inactive,inactive
Oc1ccc2[nH]c(-c3cccs3)nc2c1CN1CCC(O)(c2ccccc2)CC1,69% (active),10% (inactive),-1% (inactive),93% (active),inactive,inactive,inactive,inactive
Cc1[nH]c2c(NCc3ccc(F)cc3)nccc2c1C,-3% (inactive),63% (active),-3% (inactive),83% (active),inactive,inactive,inactive,inactive

Compound,growth inhibition [1],inhibition [2],inhibition [3],growth inhibition [4],outcome [5],outcome [6],outcome [7],outcome [8]
COc1ccc(-c2nc(NC(=O)Cc3coc4cc(OC)ccc34)sc2C)cc1,77% (active),9% (inactive),-2% (inactive),100% (active),inactive,inactive,inactive,inactive
CC(C)Cn1cc(C2CCN(CCN3CCC(CNC(=O)c4ccc(-c5ccc(C#N)cc5)cc4)CC3)CC2)c2ccccc21,98% (active),28% (inactive),8% (inactive),100% (active),inactive,inactive,inactive,inactive
COc1ccc(CNC(=O)c2cc3c(=O)n4ccccc4nc3n(CCc3ccccc3)c2=N)cc1,22% (inactive),26% (inactive),-4% (inactive),99% (active),inactive,inactive,inactive,inactive
CCN(CC)Cc1cccc(-c2cc3c(-c4ccc(C(=O)O)c(C(C)C)c4)ccnc3[nH]2)c1OC,99% (active),57% (active),-2% (inactive),99% (active),inactive,inactive,inactive,inactive
Oc1ccc(CCNCCCCCCNCCc2ccc(Cl)cc2)c(Cl)c1O,30% (inactive),23% (inactive),-7% (inactive),100% (active),inactive,inactive,inactive,inactive
CN1CCN(c2ccc(-c3cccc(NC(=O)c4cccc([N+](=O)[O-])c4)c3)nn2)CC1,35% (inactive),21% (inactive),-1% (inactive),99% (active),inactive,inactive,inactive,inactive
CCCCOc1ccc(C(=O)C(CCC(CNC(C)(C)C)C(=O)c2ccc(OCCCC)cc2)CNC(C)(C)C)cc1 (stereo unspecified),92% (active),100% (active),1% (inactive),94% (active),inactive,inactive,inactive,inactive
CCCCCCCCNCCCSCCCNCCCCCCCC,47% (inactive),63% (active),-3% (inactive),97% (active),inactive,inactive,inactive,inactive
COc1cc(OC)c(NC(=O)Nc2ccnc3ccccc23)cc1Cl,9% (inactive),19% (inactive),-2% (inactive),97% (active),inactive,inactive,inactive,inactive
COc1cc(Nc2nccc(N3CCC(NC(=O)c4cccc(C#N)c4)C3)n2)cc(OC)c1OC (stereo unspecified),76% (active),13% (inactive),-8% (inactive),91% (active),inactive,inactive,inactive,inactive
CCN(CC)CCCC(C)Nc1c(-c2ccc(Br)cc2)cnc2ccccc12 (stereo unspecified),95% (active),7% (inactive),-1% (inactive),100% (active),inactive,inactive,inactive,inactive
Cc1cccc(CNc2nc(C)cc(N[C@@H](CC(C)C)C(=O)NCCOc3ccccc3)n2)c1,35% (inactive),15% (inactive),-1% (inactive),93% (active),inactive,inactive,inactive,inactive
Cc1ccccc1C1CCN(C2CCC(NC(=O)/C=C/c3ccc(OC(F)(F)F)cc3)CC2)CC1 (stereo unspecified),67% (active),96% (active),-5% (inactive),100% (active),inactive,inactive,inactive,inactive
O=S(=O)(Nc1ccc(CCN2CCC(N3CCCCC3)CC2)cc1)c1ccccc1C(F)(F)F,8% (inactive),9% (inactive),-3% (inactive),95% (active),inactive,inactive,inactive,inactive
Cc1cccc2[nH]c(-c3ccc(-c4cccc(CN5CCC(CO)CC5)c4)s3)nc12,61% (active),20% (inactive),-8% (inactive),99% (active),inactive,inactive,inactive,inactive
O=C(Nc1ccc(OC2CCN(Cc3ccccc3)CC2)c(Cl)c1)c1ccco1,96% (active),8% (inactive),6% (inactive),96% (active),inactive,inactive,inactive,inactive
CCC(CSC1CCCCC1)N(C)CCN(C)C(CC)CSC1CCCCC1 (stereo unspecified),98% (active),84% (active),-4% (inactive),98% (active),inactive,inactive,inactive,inactive
Cc1cc(F)ccc1Oc1nc(Nc2ccc(N3CCOCC3)c(F)c2)nc2c1S(=O)(=O)CCC2,98% (active),10% (inactive),0% (inactive),96% (active),inactive,inactive,inactive,inactive
